Sampled rows, rich in hits. Any-hit rate of the full collection: about 2.4%.
FEN1 inh = qHTS Assay for the Inhibitors of Human Flap endonuclease 1 (FEN1). P39748. Recombinant FEN1 flap cleavage, fluorescence, 15 min. Potency, µM (series often up to 114 µM), most hits filed as inhibitors. 390,000 tested, 0.35% active. AID 588795, 2011; further: nearly all actives have a fitted effect of over 65% in size
Target sequence (P39748 whole entry, looked up): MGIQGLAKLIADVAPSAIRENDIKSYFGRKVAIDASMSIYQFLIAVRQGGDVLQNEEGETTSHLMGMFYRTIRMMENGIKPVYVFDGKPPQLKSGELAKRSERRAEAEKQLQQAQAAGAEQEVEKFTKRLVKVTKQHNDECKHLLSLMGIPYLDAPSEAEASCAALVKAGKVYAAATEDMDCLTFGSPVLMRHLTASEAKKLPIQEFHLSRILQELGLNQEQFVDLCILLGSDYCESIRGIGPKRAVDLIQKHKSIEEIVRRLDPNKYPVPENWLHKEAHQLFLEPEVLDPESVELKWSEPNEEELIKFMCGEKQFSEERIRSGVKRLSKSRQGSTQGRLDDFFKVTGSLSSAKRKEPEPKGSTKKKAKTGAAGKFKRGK
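Recombinant FEN1 (10 nM) was preincubated with pin-transferred compounds for 15 min at room temperature, then flap DNA substrate (50 nM final) was added. Plates were read at 0 and 15 min, and normalized concentration–response data were fitted to a four-parameter Hill equation.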
POLB inh = qHTS Assay for Inhibitors of DNA Polymerase Beta. AID 485314, 2010. 340,000 tested, 1.3% active. Pol beta primer extension/strand displacement, fluorescence kinetic. Potency, µM (top dose mostly 114 µM), most hits filed as inhibitors
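10 nM enzyme + cpd, 15 min RT; start with substrate 50 nM final; read 0 min and after 10 min RT. Corrected, normalized data; 4-parameter Hill curve fit.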
WRN helicase inh = qHTS for Inhibitors of WRN Helicase; Bifunctional 3'-5' exonuclease/ATP-dependent helicase WRN (Homo sapiens), Q14191; WRN helicase unwinding, fluorescent forked duplex, kinetic; Potency, µM (titrated, usually from 114 µM), most hits filed as inhibitors; 360,000 tested, 0.46% active; AID 651768, 2012; further: nearly all actives have a fitted effect of over 55% in size
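Primary qHTS, 1536-well format. 20 nM WRN + compound, 15 min RT; start with 100 nM forked fluorophore/quencher duplex, 2 mM ATP (final); kinetic read ex 525/em 598 nm.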
POLK inh = qHTS for Inhibitors of Polymerase Kappa. Potency, µM (titrated, usually from 107 µM), hits mostly inhibitors. purified Pol kappa, fluorescent DNA synthesis assay, 10 min. DNA polymerase kappa (Homo sapiens), Q9UBT6. AID 588579, 2011. 400,000 tested, 0.53% active
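10 nM Pol kappa preincubated 15 min at room temperature with compounds, then reaction started with substrate at 50 nM final. Fluorescence read kinetically at 0 and 10 min; buffer-only wells served as negative control.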
POLH inh = qHTS for Inhibitors of Polymerase Eta | DNA polymerase eta (Homo sapiens), Q9Y253 | recombinant Pol eta, fluorescent DNA replication assay | Potency, µM (top dose mostly 114 µM), usual class: inhibitors | 390,000 tested, 1.2% active | AID 588591, 2011
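Fluorescent replication assay: 50 nM final substrate added after a 15 min room-temperature compound preincubation with 10 nM enzyme. Signal taken at 0 min and again at 10 min.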
Pol iota inh = qHTS for Inhibitors of Polymerase Iota; Potency, µM (doses to about 115 µM), usual class: inhibitors; Pol iota fluorescent replication assay, 10 min; DNA polymerase iota (Homo sapiens), Q9UNA4; 390,000 tested, 1% active
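Pol iota at 10 nM preincubated 15 min with compounds at room temperature; reaction started with fluorescent substrate, 50 nM final. Fluorescence read kinetically at 0 and 10 min; buffer-only wells as negative control.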
Large screens that a line does not name were inactive; ! = not active in a repeat. The call rests on the fitted dose curve; in most records, active means well fitted curve in the direction sought with a large enough effect; inconclusive means small, poorly fitted or top-dose-only effect, or another doubt; inactive means no such curve, though single readings can be large; an effect the other way counts as inactive or inconclusive.

CCOc1ccc(NC(=O)COC(=O)c2ccccc2OCC(=O)N(C)C)cc1	none (no result: POLB inh, WRN helicase inh, POLH inh)
N=c1oc2c3c4c(cc2cc1C(=O)Nc1ccccc1)CCCN4CCC3	WRN helicase inh 56µM
CN(C)C(=O)C#Cc1ccccc1	none
CCc1ccccc1NC(=O)N1CCN(c2cc(-c3noc(C)n3)ccc2C)CC1	none (no result: WRN helicase inh)
CCc1cc2cc(C(=O)Nc3ccc(F)cc3)sc2s1	POLB inh 56µM, POLH inh inconclusive, Pol iota inh inconclusive
O=C(COC(=O)c1cc2c(s1)CCCC2)Nc1ccc(Cl)cn1	none
Cc1nnc(SCC(=O)N2N=C(c3ccc(Cl)cc3)CC2c2ccco2)[nH]c1=O (configuration not stated)	FEN1 inh inconclusive, POLB inh 20µM, WRN helicase inh inconclusive, POLK inh 50µM, POLH inh inconclusive, Pol iota inh inconclusive
CN1CCc2nc3sc(C(=O)Nc4ccccc4C(F)(F)F)c(N)c3cc2C1	none (no result: WRN helicase inh)
Oc1cccc(O)c1O	POLK inh 3µM (no result: FEN1 inh, POLB inh, WRN helicase inh, POLH inh, Pol iota inh)
CSCCC(C(=O)OC1CCOC1=O)N1C(=O)c2ccccc2C1=O (configuration not stated)	WRN helicase inh inconclusive, POLK inh inconclusive, POLH inh 35.5µM, Pol iota inh inconclusive
CN(C)C1CCC(CC2CCc3ccccc32)CC1 (configuration not stated)	none (no result: POLB inh, WRN helicase inh, POLH inh)
COc1ccc2c(c1)c1c(c(=O)n(-c3ccccc3C)c(=O)n1CC(N)=O)n2C	none (no result: WRN helicase inh)
CCCn1cc(S(=O)(=O)CC(=O)Nc2ccc(OCC)cc2)c2ccccc21	POLB inh 89µM
COC(=O)C1CCN(C(=O)COC(=O)CNS(=O)(=O)c2ccc(SC)c([N+](=O)[O-])c2)CC1	POLH inh inconclusive, Pol iota inh 79.4µM (no result: POLB inh)
O=C(Nc1ccc2c(c1)OCO2)c1cccc2c1C(=O)N(Cc1cccnc1)C2	POLB inh 40µM, POLH inh inconclusive, Pol iota inh inconclusive
c1cncc(CNc2cc(-c3ccc4c(c3)OCO4)ncn2)c1	none (no result: FEN1 inh, POLB inh, WRN helicase inh, POLH inh, Pol iota inh)
Cc1ccc(S(=O)(=O)ON2C(=O)c3ccccc3C2=O)c(C)c1	FEN1 inh inconclusive, WRN helicase inh 45µM
Cc1ccc2oc(-c3ccc(NC(=O)COc4ccccc4)cc3O)nc2c1	Pol iota inh 89µM (no result: POLB inh, WRN helicase inh, POLH inh)
CN(C)c1ccc(C(=C2c3ccccc3-c3ccccc32)c2ccc(N(C)C)cc2)cc1	none (no result: POLB inh, WRN helicase inh, POLH inh)
O=C1/C(=C/c2ccc(O)c([N+](=O)[O-])c2)SC(=S)N1Cc1ccccc1	POLH inh inconclusive
Oc1c(Br)cc(Br)cc1CNc1cccc2cccnc12	FEN1 inh inconclusive, POLB inh 45µM, POLK inh inconclusive, Pol iota inh inconclusive
Cc1cc(C)n(CCc2nc(-c3ccc(C)o3)cs2)n1	POLB inh 50.1µM, POLH inh 15.8µM, Pol iota inh inconclusive
O=C(COc1ccccc1Cl)Nc1cc(NC(=O)COc2ccccc2Cl)cc(C(=O)O)c1	POLB inh 79µM
COc1ncc2nc(-c3ccc(Cl)cc3)c(=O)n(Cc3cccs3)c2n1	none (no result: FEN1 inh, POLB inh, WRN helicase inh, POLH inh, Pol iota inh)
Oc1ccccc1Oc1c(F)c(F)nc(N2CCCC2)c1F	POLB inh 45µM, Pol iota inh inconclusive
O=C(CSc1ccccc1Cl)NC1CCCc2ccccc21 (configuration not stated)	POLB inh 13µM
Cc1ccnc(NC(=O)Nc2ccc3c(c2)N(C)C(=O)CS3)c1	none
CN(C)c1ccc(/C=C/c2sc3ccccc3[n+]2Cc2ccccc2)cc1	FEN1 inh inconclusive, POLK inh inconclusive, Pol iota inh 79µM (no result: POLB inh, WRN helicase inh, POLH inh)
Cc1ccc2c(c1)-c1ccccc1S(=O)(=O)N2	none
Cc1ccc(C)c(NC(=O)c2nc(S(=O)(=O)Cc3ccc(F)cc3)ncc2Cl)c1	POLB inh 32µM, POLH inh 89µM, Pol iota inh inconclusive (no result: WRN helicase inh)
O=C(Nc1ccc(C2=NCCN2)cc1)c1ccc(C(=O)Nc2ccc(C3=NCCN3)cc2)c([N+](=O)[O-])c1	FEN1 inh 39.8µM, POLB inh 2.24µM, WRN helicase inh inconclusive, POLK inh 44.7µM, POLH inh inconclusive, Pol iota inh 10µM
COc1cccc(-c2nnc(NC(=O)Cc3cccs3)s2)c1	POLB inh 20µM, POLH inh inconclusive
Cc1nc2ccc(C(=O)N/N=C/c3ccccc3O)cc2[nH]1	POLB inh 20µM, Pol iota inh inconclusive
COCc1ccc(CN2CCC(C(=O)Nc3cccc(-c4cscn4)c3)CC2)o1	none
COc1ccccc1N1CCN(Cc2cc3c(cc2[N+](=O)[O-])OCO3)CC1	Pol iota inh inconclusive
COc1ccc(CCn2c(NN=C(C)C)nc3c2c(=O)[nH]c(=O)n3C)cc1	FEN1 inh inconclusive, Pol iota inh inconclusive
COC(=O)c1c(-c2cccs2)csc1NC(=O)COc1c(C)ccc(C)c1C	none (no result: WRN helicase inh)
COc1cccc(C2Nc3ccc4ccccc4c3C3=C2C(=O)CCC3)c1O (configuration not stated)	POLB inh 89µM
Cc1ccc(OCC(=O)OCc2cc(=O)n3nc(C4CCCCC4)sc3n2)cc1C	none (no result: WRN helicase inh)
Cc1ccc(OCC(=O)Nc2sc3c(c2C#N)CC(C)(C)NC3(C)C)cc1	none
Cc1ccc(C2c3cccn3CCN2S(=O)(=O)c2ccc([N+](=O)[O-])cc2)cc1 (configuration not stated)	none (no result: WRN helicase inh)
CC(=O)c1c(C)oc2c1cc(NS(=O)(=O)c1ccc(Cl)c(C)c1)c1ccccc12	none (no result: WRN helicase inh)
CC(CN1CCN(c2ccccc2)CC1)c1ccccc1 (configuration not stated)	Pol iota inh 45µM
Oc1ccc(Br)cc1CNc1cccc2cccnc12	FEN1 inh inconclusive, POLH inh inconclusive
O=C(Nc1c(Cl)cc([N+](=O)[O-])cc1Cl)c1cc(Cl)ccc1O	none (no result: POLB inh, WRN helicase inh, POLH inh)
CNCc1ccccc1Sc1cccc(O)c1	none
CC(C)(C)c1nnc(N/N=C/c2cc(Br)ccc2O)n(N)c1=O	none
